According to PubChem BioAssay:
Active and inactive are the calls of the source.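 The calls were made as follows: active = GFP response above 150% of the DMSO control; inconclusive = Fewer than 70 cells counted for a yeast strain; inactive = the rest.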

experiment: modulators of MEP2-GFP levels in yeast, confirmation, S. cerevisiae, flow cytometry GFP, cherry picks (AID 2272);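 also: ratio of well signal to plate DMSO mean so 100% equals DMSO level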; settings: S. cerevisiae MEP2-GFP strain, 3 h, at 10 µM, hits give high values

SMILES | GFP response vs DMSO
CCOC(=O)c1ccc(NC(=O)CCc2nc(-c3ccc(C)cc3)no2)cc1 | 107% (inactive)
Cc1cccc(N2C(=O)C(Cl)=C(Nc3c(C)n(C)n(-c4ccccc4)c3=O)C2=O)c1C | 104% (inactive)
Cc1noc2ncnc(Sc3ccc(Cl)cc3)c12 | 102% (inactive)
CCN(CC)c1ccc(/C=C/c2cccc[n+]2C)c(OC)c1 | 137% (inactive)
CC1=NOC(=O)/C1=C\c1ccc(-c2cc(Cl)ccc2Cl)o1 | 118% (inactive)
CCCN(c1ccccc1F)S(=O)(=O)c1cc(-c2cc(C)no2)ccc1OC | 102% (inactive)
COc1ccccc1-c1noc(CCC(=O)Nc2cccc(C)c2)n1 | 97.5% (inactive)
O=C(c1ccc([N+](=O)[O-])o1)N1CCN(c2nc3ccc(F)cc3s2)CC1 | 105% (inactive)
COc1ccc(Br)cc1/C=C/C(=O)c1ccc(NC(C)=O)cc1 | 101% (inactive)
CCOc1ccc(/C=C/C(=O)c2c(O)cc(C)oc2=O)cc1 | 106% (inactive)
CN1CCN(C(c2ccc(C(F)(F)F)cc2)c2ccc3cccnc3c2O)CC1 (stereo not given) | 109% (inactive)
O=C(NNC(=S)NC(=O)C12CC3CC(CC(C3)C1)C2)c1ccncc1 | 112% (inactive)
Cc1ccccc1NC(=O)c1ccccc1 | 107% (inactive)
Cc1cc(C(=O)Nc2nc(-c3ccccn3)cs2)ccc1[N+](=O)[O-] | 107% (inactive)
N/C(=N\OC(=O)c1cccc(Br)c1)c1ccccc1 | 105% (inactive)
O=C(Nc1nccs1)C(c1ccccc1)N1CCCCC1 (stereo not given) | 103% (inactive)
C=CCNC(=S)N/N=C(\C)c1cccc(OC)c1 | 99.5% (inactive)
O=[N+]([O-])c1cc(CN2CCN(c3cccc(C(F)(F)F)c3)CC2)c2cccnc2c1O | 145% (inactive)
COc1ccccc1/C=C/C=N/NC(=O)c1cccs1 | 107% (inactive)
O=C(Oc1ccnc2cc(Cl)ccc12)N1CCCCCC1 | 437% (active)

SMILES | GFP response vs DMSO
O=C(c1ccc([N+](=O)[O-])o1)N1CCN(c2nc3c(F)cc(F)cc3s2)CC1 | 197% (active)
Cc1nn(Cc2ccccc2Cl)c(C)c1C(=O)NCc1ccco1 | 99.3% (inactive)
N#C/C(=C\c1ccccn1)c1nc2ccccc2s1 | 1020% (active)
Cc1ccc(NC(=O)c2ccc([N+](=O)[O-])o2)cc1C | 110% (inactive)
O=C(N/N=C/c1ccc(-c2ccc(Br)cc2)o1)c1ccc2c(c1)OCO2 | 103% (inactive)
Cc1n[nH]c(C)c1N1C(=O)c2cccc3cc(Br)cc(c23)C1=O | 99% (inactive)
CC(C)(C)NC(=O)c1ccccc1-c1nc(-c2ccccc2Cl)no1 | 107% (inactive)
CCn1c(=O)c(C(=O)NCCc2ccccc2)c(O)c2ccccc21 | 103% (inactive)
O=C(O)Cn1cc(/C=C/[N+](=O)[O-])c2ccccc21 | 100% (inactive)
O=[N+]([O-])c1cc(C(F)(F)F)ccc1Sc1ccc2ccccc2n1 | 102% (inactive)
Cc1ccc(NC(=S)c2nc3ccccc3[nH]2)cc1 | 109% (inactive)
CCOc1ccc(C(C)=O)cc1N1C(=O)C2C3C=CC(O3)C2C1=O (stereo not given) | 103% (inactive)
O=C(CSc1nnc(-c2ccccn2)n1Cc1ccccc1)N1CCOCC1 | 108% (inactive)
Cc1cc(N2CCOCC2)n2nc(C)c(-c3ccccc3)c2n1 | 101% (inactive)
CCN(CC)CCN(C(=O)c1ccc2c(c1)CCCC2)c1nc2cc(OC)c(OC)cc2s1 | 97.5% (inactive)
COc1ccc(-c2ccc(CCC(=O)O)o2)cc1 | 102% (inactive)
COc1ccc(N2C(=O)C(Cl)=C(Nc3c(C)n(C)n(-c4ccccc4)c3=O)C2=O)cc1 | 99.5% (inactive)
Cn1ncc(N2CCN(S(=O)(=O)c3ccc(Br)cc3)CC2)c(Cl)c1=O | 107% (inactive)
O=C(CCc1ccccc1)NNC(=S)NC(=O)c1ccccc1 | 116% (inactive)
Cc1ccc(C(=O)OCC(=O)Nc2ccccc2Sc2ccccc2)cc1C | 96.6% (inactive)
